Laboratory results as given in PubChem BioAssay (NCI).
The panel holds about 83,000 compounds, 20% with a hit somewhere; the sample as a whole holds those more often.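 Step 1: grow cells in 96-well plates. Step 2: add test compound at a single concentration. Step 3: incubate 48 h. Step 4: record percent growth.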 The source made the active and inactive calls. How the source made its calls: active means growth percent below 10; inactive means the rest.

system: MDA-MB-468 breast; test: NCI-60 one-dose screen, 48 h (100 = growth as untreated, 0 = no growth, -100 = all killed); conditions: 10 µM unless noted

Row | Compound | growth
1 | CCN(CC)c1ccc(/C=C/C2=[N+](C)c3ccccc3C2(C)C)c(C)c1 | -9.14% (active)
2 | O=C1C[C@H](c2ccccc2)[C@H](c2ccccc2)C1 | 99.2% (inactive)
3 | COc1cccc2nc3n(c12)C(c1c(F)cccc1F)SC3 (stereo not given) | 89.2% (inactive)
4 | COc1c(O)cc2oc3cc(O)c(CC=C(C)C)c(O)c3c(=O)c2c1C/C=C(\C)CCC=C(C)C | 82.1% (inactive)
5 | COCc1cc2c(cc1Br)OCO2 | 110% (inactive)
